The supplement of paper PMC8387472

Key:
Assay in all cases: fraction of edited reads among all mapped reads; higher = more Cas9 editing
Details in all cases: mESC; 2uM; 72 h treatment, harvest day 5
[1] = compound: Cc1cc(C)nc(SCC(=O)Nc2ncc(Cc3cccc4ccccc34)s2)n1
[2] = compound: Cc1ccc(C(=O)NCCCCCC(=O)Nc2ccccc2N)cc1
[3] = compound: Cc1cccc(CC(=O)N2CCc3c2ccc(-c2cn(C)c4ncnc(N)c24)c3F)n1
[4] = compound: NC(=O)c1ccc2nc(-c3ccc(Oc4ccc(Cl)cc4)cc3)[nH]c2c1 [Chk 2 inhibitor II (BML-277)]
Tucidinostat (Chidamide) = compound: Nc1cc(F)ccc1NC(=O)c1ccc(CNC(=O)/C=C/c2cccnc2)cc1 [Tucidinostat (Chidamide)]
Pemetrexed = compound: Nc1nc2[nH]cc(CCc3ccc(C(=O)N[C@@H](CCC(=O)O)C(=O)O)cc3)c2c(=O)[nH]1 [Pemetrexed]
[5] = compound: Nc1ncnc2c1c(-c1cnc3[nH]ccc3c1)nn2C1CCCC1
[6] = compound: O=C(c1cccc(Cl)c1F)N1CCN(Cc2cccc(Nc3nccs3)n2)CC1
Kenpaullone = compound: O=C1Cc2c([nH]c3ccc(Br)cc23)-c2ccccc2N1 [Kenpaullone]
Genistein = compound: O=c1c(-c2ccc(O)cc2)coc2cc(O)cc(O)c12 [Genistein]

| Target | fraction of edited reads among all mapped reads [1] | fraction of edited reads among all mapped reads [2] | fraction of edited reads among all mapped reads [3] | fraction of edited reads among all mapped reads [4] | fraction of edited reads among all mapped reads (Tucidinostat (Chidamide)) | fraction of edited reads among all mapped reads (Pemetrexed) | fraction of edited reads among all mapped reads [5] | fraction of edited reads among all mapped reads [6] | fraction of edited reads among all mapped reads (Kenpaullone) | fraction of edited reads among all mapped reads (Genistein) |
| --- | --- | --- | --- | --- | --- | --- | --- | --- | --- | --- |
| 45.0 (DMSO control at this site: 1-bp insertion 0.017, MH deletion 0.666, edited 0.101) TTACACAGCATGAACTGCTAGGTGATGATGTCAGATTCGGTTTTACTAACTTCTCCAAAAA | 0.195 | 0.111 | 0.151 | 0.127 | 0.0928 | 0.0998 | 0.0941 | 0.069 | 0.233 | 0.139 |
| 4.0 (DMSO control at this site: 1-bp insertion 0.146, MH deletion 0.523, edited 0.125) ACGCCTTAGTGCACGAGTGACGGGATAATGTGGTCTCAGGTAATTGATAGGCTTCCAACTT | 0.237 | 0.155 | 0.209 | 0.166 | 0.13 | 0.16 | 0.15 | 0.0959 | 0.306 | 0.175 |
| 27.0 CCAGAATTAGAACATATCATCTGGACCCTTTTCCATCTGGACCCTTTTCCAGCACACCCTG | 0.0968 | 0.0456 | – | – | 0.0322 | – | 0.0403 | – | 0.141 | 0.0708 |
| 29.0 (DMSO control at this site: 1-bp insertion 0.084, MH deletion 0.745, edited 0.133) TTGATGAACTTCCTCTTCTTCTCATGTCTCCGGTCTCCGGTAGGCCACGTGCATGGCCACT | 0.239 | 0.147 | 0.189 | 0.165 | 0.129 | 0.13 | 0.144 | 0.0932 | 0.261 | 0.18 |
| 30.0 (DMSO control at this site: 1-bp insertion 0.074, MH deletion 0.67, edited 0.142) GAGCTGGCATGAGTATTTGTGCCACATGGCTCCCACATGGCTCCACATGCAAGTTTGAAAC | 0.226 | 0.147 | 0.212 | 0.179 | 0.129 | 0.148 | 0.143 | 0.112 | 0.286 | 0.191 |
| 41.0 (DMSO control at this site: 1-bp insertion 0.022, MH deletion 0.754, edited 0.115) AAAGAGACAGCAGGTATGAATCCATCTTCCTGACCCTTGGGACCAGCCGGGGCAGTGAAGC | 0.227 | 0.138 | 0.172 | 0.157 | 0.121 | 0.12 | 0.113 | 0.0798 | 0.25 | 0.169 |
| 32.0 (DMSO control at this site: 1-bp insertion 0.03, MH deletion 0.85, edited 0.898) AGAAGTCCAGGATCAGGGGGACTGGGGTCGGGAGGGTGGGGCAGGAAGGAAGCCAGAATCA | 0.946 | 0.904 | 0.925 | 0.917 | 0.9 | 0.87 | 0.891 | 0.849 | 0.951 | 0.923 |
| 31.0 (DMSO control at this site: 1-bp insertion 0.315, MH deletion 0.329, edited 0.026) ACCTCCACAGGCTGGGTGGCCCGGAGGCTGGGCGGCCCGGAGGCTGGGCTGGGCGAGTATC | 0.0451 | 0.0289 | – | – | 0.0207 | 0.0406 | 0.0296 | 0.0243 | 0.0456 | 0.026 |
| 40.0 (DMSO control at this site: 1-bp insertion 0.072, MH deletion 0.192, edited 0.189) GCGAATCAACTGTTCAACAACAGCAGCAGCCACCTGGAGGACTACAGTGGCCTGTCCGTGT | 0.334 | 0.199 | 0.298 | 0.238 | 0.193 | 0.179 | 0.201 | 0.142 | 0.432 | 0.24 |
| 2.0 (DMSO control at this site: 1-bp insertion 0.364, MH deletion 0.356, edited 0.125) GGTGCCCCCGAGACCTACGCGAACCGAAATCGATGTCCGGTGCGCAAGCAGGGCTGGCGTC | 0.231 | 0.128 | 0.18 | 0.147 | 0.115 | 0.129 | 0.137 | 0.102 | 0.286 | 0.169 |
| 20.0 (DMSO control at this site: 1-bp insertion 0.349, MH deletion 0.138, edited 0.084) TACAGGTGTAGACTGGTTACGTGGCTGCGGAATTGACTGGTTACGTGGCTGCGGAATTTTG | 0.152 | 0.0728 | 0.111 | 0.106 | 0.0826 | 0.0835 | 0.117 | 0.0574 | 0.232 | 0.125 |
| 46.0 TTAAGAGCAATGTTCACGCAACTTGAAATTATATCTGTGGTCTTCAAATTGTCTTTTGTCA | – | 0.1 | – | – | 0.0602 | 0.136 | 0.105 | – | – | 0.116 |
| 44.0 (DMSO control at this site: 1-bp insertion 0.181, MH deletion 0.512, edited 0.123) ACACATACCTTCTTCGAGGCAGCCAGCATGATGAGACAGGTCTCCCACAAACACATCGTGT | 0.232 | 0.141 | 0.191 | 0.167 | 0.124 | 0.138 | 0.124 | 0.11 | 0.265 | 0.167 |
| 7.0 (DMSO control at this site: 1-bp insertion 0.128, MH deletion 0.374, edited 0.098) TACTCAACCGAGACCTACGCGAACCGAAATCGTATGCCGGTGCGCAAGCAGGGCTGGCGTC | 0.173 | 0.0971 | 0.138 | 0.128 | 0.1 | 0.1 | 0.096 | 0.0816 | 0.195 | 0.124 |
| 34.0 (DMSO control at this site: 1-bp insertion 0.184, MH deletion 0.385, edited 0.103) ATTATAGGACCCTGAGGGAGCAGAGATGTGGGAATGGGGGCCGAGCCAATTGTGATGTAAG | 0.159 | 0.112 | 0.134 | 0.113 | 0.104 | 0.0912 | 0.0944 | 0.0799 | 0.18 | 0.112 |
| 8.0 GCATGCGTGTTTTGGGACAATGTAGTATACATTTGGGAGGCTCTCAGCTTTTCCCAATAAA | 0.021 | – | – | – | 0.0159 | 0.0154 | 0.0205 | – | 0.0456 | – |
| 39.0 (DMSO control at this site: 1-bp insertion 0.328, MH deletion 0.371, edited 0.204) CTGCACAGTCACTTAGGATAGGAGAAGATGATGTATAGGGTTTAGTGGGAGATGTTGCAAG | 0.3 | 0.189 | 0.29 | 0.229 | 0.184 | 0.177 | 0.196 | 0.141 | 0.328 | 0.231 |
| 43.0 (DMSO control at this site: 1-bp insertion 0.134, MH deletion 0.714, edited 0.104) AGTTTAACTTACTCCGGCCAAAAAAGAACTGCACCTCTGGAGCGGGTTAGTGGTGGTGGTA | 0.219 | 0.137 | 0.172 | 0.155 | 0.116 | 0.093 | 0.126 | 0.0909 | 0.271 | 0.179 |
| 38.0 (DMSO control at this site: 1-bp insertion 0.063, MH deletion 0.487, edited 0.17) GGGCTGGGTGCTAAAATGAGGAGCTCCAAGAAGACTGAGGTGAACCTGGAGGCCCCTGAGC | 0.27 | 0.178 | 0.197 | 0.187 | 0.181 | 0.167 | 0.146 | 0.128 | 0.316 | 0.198 |
